Binding signal data for eight molecules are collected here from PMC11102866, “Nucleosome-bound NR5A2 structure reveals pioneer factor mechanism by DNA minor groove anchor competition”.

B1: 117 (nucleosome)
DNA 1: ATCCTGGAGAATCCCGGTGCCGAGGCCGCTCAATTGGTCGTAGACAGCTCTAGCACCGCTTAAACGCACGTACGCGCTGTCCCCCGCGTTTTAACCGCCAAGGGGATTACTCCCTAGTCTCAAGGCCAGTGTCAGATATATACATCCTGTGAT
DNA 2: ATCACAGGATGTATATATCTGACACTGGCCTTGAGACTAGGGAGTAATCCCCTTGGCGGTTAAAACGCGGGGGACAGCGCGTACGTGCGTTTAAGCGGTGCTAGAGCTGTCTACGACCAATTGAGCGGCCTCGGCACCGGGATTCTCCAGGAT
modifications: reconstituted with mouse histones H2A, H2B, H3.3 and H4
B2: 120 (nucleosome)
DNA 1: ATCCTGGAGAATCCCGGTGCCGAGGCCGCTCAATTGGTCGTAGACAGCTCTAGCACCGCTTAAACGCACGTACGCGCTGTCCCCCGCGTTTTAACCGCCAAGGGGATTACTCCCTAGTCTCCTCAAGGCCATCAGATATATACATCCTGTGAT
DNA 2: ATCACAGGATGTATATATCTGATGGCCTTGAGGAGACTAGGGAGTAATCCCCTTGGCGGTTAAAACGCGGGGGACAGCGCGTACGTGCGTTTAAGCGGTGCTAGAGCTGTCTACGACCAATTGAGCGGCCTCGGCACCGGGATTCTCCAGGAT
modifications: reconstituted with mouse histones H2A, H2B, H3.3 and H4
B3: 119 (nucleosome)
DNA 1: ATCCTGGAGAATCCCGGTGCCGAGGCCGCTCAATTGGTCGTAGACAGCTCTAGCACCGCTTAAACGCACGTACGCGCTGTCCCCCGCGTTTTAACCGCCAAGGGGATTACTCCCTAGTCTCTCAAGGCCAGTCAGATATATACATCCTGTGAT
DNA 2: ATCACAGGATGTATATATCTGACTGGCCTTGAGAGACTAGGGAGTAATCCCCTTGGCGGTTAAAACGCGGGGGACAGCGCGTACGTGCGTTTAAGCGGTGCTAGAGCTGTCTACGACCAATTGAGCGGCCTCGGCACCGGGATTCTCCAGGAT
modifications: reconstituted with mouse histones H2A, H2B, H3.3 and H4
B4: 113 (nucleosome)
DNA 1: ATCCTGGAGAATCCCGGTGCCGAGGCCGCTCAATTGGTCGTAGACAGCTCTAGCACCGCTTAAACGCACGTACGCGCTGTCCCCCGCGTTTTAACCGCCAAGGGGATTACTCCCTTCAAGGCCAGCACGTGTCAGATATATACATCCTGTGAT
DNA 2: ATCACAGGATGTATATATCTGACACGTGCTGGCCTTGAAGGGAGTAATCCCCTTGGCGGTTAAAACGCGGGGGACAGCGCGTACGTGCGTTTAAGCGGTGCTAGAGCTGTCTACGACCAATTGAGCGGCCTCGGCACCGGGATTCTCCAGGAT
modifications: reconstituted with mouse histones H2A, H2B, H3.3 and H4
B5: 118 (nucleosome)
DNA 1: ATCCTGGAGAATCCCGGTGCCGAGGCCGCTCAATTGGTCGTAGACAGCTCTAGCACCGCTTAAACGCACGTACGCGCTGTCCCCCGCGTTTTAACCGCCAAGGGGATTACTCCCTAGTCTTCAAGGCCATGTCAGATATATACATCCTGTGAT
DNA 2: ATCACAGGATGTATATATCTGACATGGCCTTGAAGACTAGGGAGTAATCCCCTTGGCGGTTAAAACGCGGGGGACAGCGCGTACGTGCGTTTAAGCGGTGCTAGAGCTGTCTACGACCAATTGAGCGGCCTCGGCACCGGGATTCTCCAGGAT
modifications: reconstituted with mouse histones H2A, H2B, H3.3 and H4
B6: 116 (nucleosome)
DNA 1: ATCCTGGAGAATCCCGGTGCCGAGGCCGCTCAATTGGTCGTAGACAGCTCTAGCACCGCTTAAACGCACGTACGCGCTGTCCCCCGCGTTTTAACCGCCAAGGGGATTACTCCCTAGTTCAAGGCCACGTGTCAGATATATACATCCTGTGAT
DNA 2: ATCACAGGATGTATATATCTGACACGTGGCCTTGAACTAGGGAGTAATCCCCTTGGCGGTTAAAACGCGGGGGACAGCGCGTACGTGCGTTTAAGCGGTGCTAGAGCTGTCTACGACCAATTGAGCGGCCTCGGCACCGGGATTCTCCAGGAT
modifications: reconstituted with mouse histones H2A, H2B, H3.3 and H4
B7: 114 (nucleosome)
DNA 1: ATCCTGGAGAATCCCGGTGCCGAGGCCGCTCAATTGGTCGTAGACAGCTCTAGCACCGCTTAAACGCACGTACGCGCTGTCCCCCGCGTTTTAACCGCCAAGGGGATTACTCCCTATCAAGGCCACACGTGTCAGATATATACATCCTGTGAT
DNA 2: ATCACAGGATGTATATATCTGACACGTGTGGCCTTGATAGGGAGTAATCCCCTTGGCGGTTAAAACGCGGGGGACAGCGCGTACGTGCGTTTAAGCGGTGCTAGAGCTGTCTACGACCAATTGAGCGGCCTCGGCACCGGGATTCTCCAGGAT
modifications: reconstituted with mouse histones H2A, H2B, H3.3 and H4
B8: 126 (nucleosome)
DNA 1: ATCCTGGAGAATCCCGGTGCCGAGGCCGCTCAATTGGTCGTAGACAGCTCTAGCACCGCTTAAACGCACGTACGCGCTGTCCCCCGCGTTTTAACCGCCAAGGGGATTACTCCCTAGTCTCCAGGCACTCAAGGCCAATATACATCCTGTGAT
DNA 2: ATCACAGGATGTATATTGGCCTTGAGTGCCTGGAGACTAGGGAGTAATCCCCTTGGCGGTTAAAACGCGGGGGACAGCGCGTACGTGCGTTTAAGCGGTGCTAGAGCTGTCTACGACCAATTGAGCGGCCTCGGCACCGGGATTCTCCAGGAT
modifications: reconstituted with mouse histones H2A, H2B, H3.3 and H4

The target in the first experiment is NR5A2 wild type;histone octamer (Homo sapiens;, UniProt O00482;C0HKE1;Q6ZWY9;P84244;P62806 1-541;2-130;2-126;2-136;2-103, |). Briefly: SeEN-seq (EMSA of nucleosome library followed by sequencing); 0.8 uM human NR5A2; 20 mM Tris-HCl pH 7.5, 120 mM NaCl, 1 mM MgCl2, 10 uM ZnCl2, 1 mM DTT, 100 ug/ml BSA, room temperature, 30 min; 0.1 uM nucleosome library; high values mean tight binding. In general terms: A gel shift assay detects complexes by their altered migration in electrophoresis.
In the case of B1, the binding signal is 1.13 log2 enrichment (bound/unbound, relative to Widom 601).

For B2, the binding signal was 0.677 log2 enrichment (bound/unbound, relative to Widom 601).

Take B3: the binding signal was 0.607 log2 enrichment (bound/unbound, relative to Widom 601).

As to B4, the binding signal was 0.896 log2 enrichment (bound/unbound, relative to Widom 601).

In the case of B5, the binding signal is 1.08 log2 enrichment (bound/unbound, relative to Widom 601).

In the case of B6, the binding signal was 1.39 log2 enrichment (bound/unbound, relative to Widom 601).

B7: the binding signal is 1.13 log2 enrichment (bound/unbound, relative to Widom 601).

With B8, the binding signal is 4.66 log2 enrichment (bound/unbound, relative to Widom 601).

The next experiment deals with mouse Nr5a2 wild type;histone octamer (Mus musculus;, UniProt P45448;C0HKE1;Q6ZWY9;P84244;P62806 1-560;2-130;2-126;2-136;2-103, |). Briefly: SeEN-seq (EMSA of nucleosome library followed by sequencing); 1.2 uM mouse Nr5a2; 20 mM Tris-HCl pH 7.5, 120 mM NaCl, 1 mM MgCl2, 10 uM ZnCl2, 1 mM DTT, 100 ug/ml BSA, room temperature, 30 min; 0.1 uM nucleosome library; high values mean tight binding.
B1: the binding signal is 1.34 log2 enrichment (bound/unbound, relative to Widom 601).

B2: the binding signal was 0.768 log2 enrichment (bound/unbound, relative to Widom 601).

B3: the binding signal was 0.776 log2 enrichment (bound/unbound, relative to Widom 601).

B4: the binding signal was 0.869 log2 enrichment (bound/unbound, relative to Widom 601).

As for B5, the binding signal is 1.4 log2 enrichment (bound/unbound, relative to Widom 601).

Regarding B6, the binding signal was 2.15 log2 enrichment (bound/unbound, relative to Widom 601).

Consider B7, for which the binding signal was 1.08 log2 enrichment (bound/unbound, relative to Widom 601).

With B8, the binding signal is 3.59 log2 enrichment (bound/unbound, relative to Widom 601).
